A selection: hits, their analogues and other compounds. The true share with any hit is near 3.9%.
TROY signal inh = TROY signaling inhibition; Q293 LMP1-TROYcd NF-kB luciferase reporter, 4 h; inhibition, % at 10 µM; 360,000 compounds, 0.98% hits; AID 1347056;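 active means compounds whose plate-normalised and pattern-corrected inhibition of the luciferase reporter signal at the single screening dose is 50% or more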
TWEAK-Fn14 inh = TWEAK-Fn14 signaling inhibition; TWEAK-stimulated Fn14 reporter cells, luciferase luminescence, 8 h; inhibition, % at 10 µM; 360,000 compounds, 2% hits; AID 1159606; in the data active means inhibition above about 50%
Peg3 prom inh = reduces Peg3 promoter-driven luciferase expression in HeLa | HeLa PEG-Prom luciferase reporter, luminescence, overnight | inhibition, % at 20 µM | 360,000 compounds, 1.7% hits | AID 588405;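 active means inhibition of at least 50% at 20 µM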
KKLEB cytotox = CF airway cell cytotoxicity counter-screen. KKLEB CF airway cells viability, ATPlite luminescence, overnight; hits give low values; cells stimulated with P. aeruginosa culture filtrate. activity change (cytotoxicity), % at 5 µM. 360,000 compounds, 0.36% hits;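 active means corrected activity change at or below -50% at 5 µM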
CF NFkB block = cystic fibrosis NF-kB activation inhibition; KKLEB NF-kB-GFP reporter, PAF-induced, GFP fluorescence overnight; inhibition, % at 5 µM; AID 588850; 360,000 compounds, 0.86% hits;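 active means at least 50% inhibition at 5 µM, scaled per plate between neutral and stimulator controls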;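 further: PAF is a Pseudomonas aeruginosa culture filtrate used as stimulus; plate controls were PAF-stimulated DMSO wells for no effect and unstimulated DMSO wells for full effect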
HIF-2a block = inhibitors of HIF-2a | 360,000 compounds, 0.72% hits | 786-0 RCC cells HIF-2a reporter, luciferase luminescence, overnight | AID 624352 | inhibition, % at 18.8 µM;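 active means inhibition of the luminescence signal of 40% or more relative to plate controls, in a single-dose primary screen at 18.75 µM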
CF NFkB inh conf = confirmation of cystic fibrosis induced NF-kB inhibitors. KKLEB CF airway cells, PAF-induced NF-kB-GFP fluorescence, overnight. shares compounds with CF NFkB block. 1,300 compounds, 64% hits. AID 602472. inhibition, % at 5 µM; in the data active means inhibition above about 40%;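 further: stimulus PAF is a Pseudomonas aeruginosa filtrate and not platelet activating factor; plate controls were DMSO wells with stimulus for no effect and unstimulated DMSO wells for full effect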
* = called active by the depositor; . = not tested or not shown.

SMILES	TROY signal inh	TWEAK-Fn14 inh	Peg3 prom inh	KKLEB cytotox	CF NFkB block	HIF-2a block	CF NFkB inh conf
COc1ccc(-n2nc(C(=O)NCC(=O)Nc3cc(OC)c(OC)c(OC)c3)c3ccccc3c2=O)cc1Cl	5	36	44	-20	79*	6	101*
CC(C)Oc1cc(NC(=O)CS(=O)(=O)CC(=O)N(C)C)c(Cl)cc1Cl	6	-18	0	-2	-6	7	.
C[C@@H]1Cc2c(O)c(O)cc(O)c2C(=O)O1	3	-4	0	10	0	10	.
COc1ccc(-n2cnnc2SCC(=O)NCc2cccs2)cc1	.	2	7	12	-9	19	.
COCCCN=C1NN=C(c2cc(C)n(Cc3ccccc3Cl)c2C)CS1	-3	3	-202	-14	54*	-76	60*
C[C@H]1C(=O)N(C)CCN1C(=O)c1ccccc1OC1CCN(S(C)(=O)=O)CC1	-4	8	1	-2	9	-1	.
COc1ccc(COC(=O)C2=C(C)NC(=O)NC2c2ccc(F)cc2)cc1 (stereo unspecified)	33	53*	27	-6	60*	33	59*
C=CCNc1nc(C(=O)OC(C)C(=O)c2ccc(C)cc2)cs1 (stereo unspecified)	-44	-28	-136	-13	11	-21	.
CCCCNc1cc(C(=O)O)cc(S(N)(=O)=O)c1Oc1ccccc1	16	-11	4	24	62*	24	1
CC1=C(C(=O)N2CCOCC2)C(c2ccsc2)C2=C(CCCC2=O)N1 (stereo unspecified)	9	5	15	4	-4	10	.
COC(=O)c1[nH]c2ccccc2c1NC(=O)CN1CCN(C/C=C/c2ccccc2)CC1	37	20	19	-18	3	0	.
CC1(C)CC(=O)C=C(Nc2cccc(Cl)c2Cl)C1	11	-38	2	-6	24	21	.
CC(=O)c1c(C)n(-c2ccc(C)cc2C)c2ccc(O)cc12	22	58*	14	-10	65*	34	69*
CC[C@@]1(c2cccc(C)c2)C(=O)N(C(=O)OC)N1C(=O)OC	-6	20	17	-25	54*	19	22
CC(C)OCCCNC(=O)c1c(N)n(/N=C/c2ccccn2)c2nc3ccccc3nc12	-16	35	38	-22	56*	-11	-44
Cc1ccc(C(=O)NC=C(Cl)Cl)cc1	-17	-5	-14	-7	-9	-52	.
O=[N+]([O-])c1ccc(NC(=S)NCc2ccncc2)cc1	4	-5	22	-3	-1	2	.
CCSC1(SCC)N=C(N)C2(C#N)C(c3ccc(OC)c(OC)c3OC)C12C#N (stereo unspecified)	48	47	30	-17	79*	35	35
CN(C)CCCN(C(=O)CCOc1ccccc1)c1nc2c(F)cccc2s1	21	33	50*	-27	85*	23	61*
Cc1ccc(S(=O)(=O)N(C)CC(=O)NNC(=O)CCC(=O)c2ccc(F)cc2)cc1	-16	12	11	10	-6	5	.
CS(=O)(=O)Nc1cccc(-c2cc(NC=O)c3ncc(-c4ccc(F)cc4)n3c2)c1	27	21	41	-28	52*	-25	53*
COc1ccc(-c2cn[nH]c2-c2ccc(OCc3ccccc3F)cc2O)cc1OC	36	46	46	-22	60*	20	60*
Cc1ccc2occ(/C=N/NC(=O)c3ccc(O)cc3)c(=O)c2c1	44	37	-6	-24	66*	19	29
Cc1cccc(CSCCNC(=O)CN2C(=O)c3ccccc3S2(=O)=O)c1	-22	1	-13	-20	-6	-1	.
COc1ccc(-c2csc3ncnc(NCCO)c23)cc1	45	72*	13	-5	77*	36	86*
SMILES	TROY signal inh	TWEAK-Fn14 inh	Peg3 prom inh	KKLEB cytotox	CF NFkB block	HIF-2a block	CF NFkB inh conf
CC1(C)O[C@@H]2C[C@H]3[C@@H]4CCC5=CC(=O)C=C[C@]5(C)[C@@]4(F)[C@@H](O)C[C@]3(C)[C@]2(C(=O)CO)O1	20	2	12	37	67*	21	30
CCCN(CCC)CCCNC(=O)c1cn(CC)c2ccc(S(=O)(=O)N(C)C3CCCCC3)cc2c1=O	5	9	6	-8	3	12	.
COc1ccc(S(=O)(=O)N2CCOCC2)cc1C(=O)NCc1c(C)nn(Cc2ccccc2)c1C	7	2	2	-6	14	3	.
CC1CCN(c2nc3ccc(C(=O)NCCCN4CCCCC4)cc3s2)CC1	-58	-2	-96	6	-4	-27	.
COc1ccc(C[C@H]2CN3C(=NC[C@@H]3Cc3ccc(O)cc3)N2CCNC(=O)c2ccc(C)c(Br)c2)cc1	-3	-38	45	-17	21	-4	.
CCC[n+]1c(C)sc2c3c(ccc21)CCCC3	-10	4	32	-23	58*	6	20
CC(C)c1nc2n[nH]c(N)c2c2c1CCCC2	15	-1	-7	-8	50*	16	32
Cc1ccc(C)c(NC(=O)CCC(=O)NNC(=O)COc2cc(C)ccc2C)c1	5	-10	8	13	-17	10	.
Cc1ccc(C(=O)Nc2cccc(C(F)(F)F)c2)cc1Nc1cnccn1	-26	-33	-3	0	51*	1	43*
CCOC(=O)c1ccccc1Nc1cn(C(C)=O)c2ccccc12	-10	0	12	-18	12	13	.
COc1ccccc1C(C)NC(=O)c1cc(S(=O)(=O)N2CCCCC2)ccc1C (stereo unspecified)	8	-8	13	4	8	8	.
FC(F)Sc1ccc(NC(=S)NCC2CCCCC2)cc1	24	35	-75	-39	50*	-164	61*
Nc1c(N(Cc2ccco2)C(=O)c2ccc(Br)cc2)c(=O)[nH]c(=O)n1Cc1ccccc1	-22	3	0	11	16	7	.
COc1ccccc1Cc1c(-c2ccc(F)cc2)nc2c(C)cc(Br)cn12	19	37	32	4	60*	-52	16
COc1ccccc1Cc1c(-c2ccco2)nc2c(C)cc(Br)cn12	10	69*	98*	-46	66*	93*	-254
COC(=O)N1C(=O)[C@@](c2ccccc2)(C2CCCC2)N1C(=O)OC	42	71*	50*	-16	67*	35	46*
Cc1ccc(S(=O)(=O)N2CCOCC2)cc1C(=O)OCC(=O)c1c(N)n(C)c(=O)n(C)c1=O	-9	0	24	2	23	10	.
COc1cc(C(=O)O/N=C(\N)c2ccccn2)cc(OC)c1OC	-29	-30	-25	6	-25	-40	.
CCNC(=O)C(=O)N1CCC2(CC1)OCCN2S(=O)(=O)c1ccc(C)cc1	5	7	6	11	2	13	.

Compound activity from PubChem.
